CSC inhib: cancer stem cell viability inhibitors, primary screen, luminescence; AID 2717, 2010; 300,000 tested, 1.1% active; inhibition, % at 7.5 µM; cancer stem cell-like cells viability; in the data active = inhibition above about 75%; inconclusive = no clear call, values can overlap the other calls; tested in HMLE shEcad cells
MPTP block: mitochondrial permeability transition pore inhibitors, primary screen, biochemical, isolated mouse mitochondria, absorbance; Ca2+ swelling absorbance, 30 min; inhibition, % at 10 µM; 360,000 tested, 1.4% active;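 active = inhibition of 50% or more, scaled per plate between neutral and stimulator controls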;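 also: 0% = DMSO wells given calcium and 100% = 1 mM EGTA wells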
Beta cell apopt: inhibitors of cytokine-induced beta cell apoptosis, primary screen, luminescence; INS-1E cytokine-induced death, ATP luminescence, 48 h; percent of positive-control rescue, neutral wells zero; protection from apoptosis, % (test concentration not listed); 300,000 tested, 0.8% active; AID 435005, 2010;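 active = Every replicate reaches about 75%, or at least half do and their mean reaches it too, limit read from the data; inconclusive = At least half of replicates reach the limit but their mean does not; inactive = Under half of replicates reach the limit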;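 also: 0% = cytokine-treated negative control wells and 100% = positive control rescue; higher means more ATP so stronger rescue from cytokine killing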
Calb FLC: C. albicans growth inhibition with fluconazole, primary screen, CaCi-2 strain, Alamar Blue fluorescence | growth inhibition, % (no concentration beside the values) | 300,000 tested, 0.57% active | C. albicans CaCi-2 (fluconazole-resistant clinical isolate) + fluconazole, 48 h;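 active = growth inhibition above about 58% in most replicates, limit read from the data, passing the limit was not always enough; inconclusive = exactly half the replicates above a set limit; inactive = most replicates below a set limit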;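 also: all wells also contain fluconazole at 8 µg/ml as a sub-toxic cotreatment; 0% = median of DMSO wells and 100% = median of geldanamycin control wells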
Mdm2-MdmX inh: inhibitors of human Mdm2-MdmX association, primary screen, cell-based, luminescence, split luciferase, SaOS-2, uHTS | SaOS-2 split-luciferase Mdm2/MdmX complementation | inhibition, % at 8 µM | 330,000 tested, 3% active | AID 485346, 2010;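 active = inhibition of at least 50% at 8 µM in the primary screen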
Target sequence (O15151 whole entry, looked up): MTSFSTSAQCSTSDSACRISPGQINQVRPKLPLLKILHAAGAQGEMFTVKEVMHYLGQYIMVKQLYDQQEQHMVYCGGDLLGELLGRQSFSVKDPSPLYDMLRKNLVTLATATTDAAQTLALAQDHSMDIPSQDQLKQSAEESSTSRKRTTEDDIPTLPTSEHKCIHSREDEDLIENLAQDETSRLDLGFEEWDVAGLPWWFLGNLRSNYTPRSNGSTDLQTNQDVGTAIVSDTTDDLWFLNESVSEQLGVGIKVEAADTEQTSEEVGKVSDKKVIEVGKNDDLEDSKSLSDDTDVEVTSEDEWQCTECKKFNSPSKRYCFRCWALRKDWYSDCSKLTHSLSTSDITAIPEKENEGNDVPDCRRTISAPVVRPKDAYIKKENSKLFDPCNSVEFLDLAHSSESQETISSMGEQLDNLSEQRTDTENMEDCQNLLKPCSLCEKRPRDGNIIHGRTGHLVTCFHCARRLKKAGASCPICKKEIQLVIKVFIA
Target sequence (Q00987 whole entry, looked up): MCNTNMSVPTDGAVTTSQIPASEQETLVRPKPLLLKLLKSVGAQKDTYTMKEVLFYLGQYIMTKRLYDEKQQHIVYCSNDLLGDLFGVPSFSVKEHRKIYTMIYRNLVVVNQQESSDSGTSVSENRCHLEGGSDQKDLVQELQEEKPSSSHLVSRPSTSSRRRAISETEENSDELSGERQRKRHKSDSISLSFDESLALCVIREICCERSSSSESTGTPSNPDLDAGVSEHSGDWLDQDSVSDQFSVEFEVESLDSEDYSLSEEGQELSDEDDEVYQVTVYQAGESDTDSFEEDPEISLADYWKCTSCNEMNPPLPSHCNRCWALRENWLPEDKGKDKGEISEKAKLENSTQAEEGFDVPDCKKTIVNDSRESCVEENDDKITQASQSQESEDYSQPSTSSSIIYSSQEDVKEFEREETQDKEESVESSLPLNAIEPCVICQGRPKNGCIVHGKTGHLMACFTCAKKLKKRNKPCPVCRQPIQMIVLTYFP
Mdm2-MdmX conf: Mdm2-MdmX complex disruptors, retested hits, confirmation, luminescence, single concentration | 10,000 tested, 55% active | Mdm2-MdmX binding, luminescent assay | shares compounds with Mdm2-MdmX inh | inhibition, % at 8 µM; in the data active = inhibition above about 40%
FLuc counter: full-length luciferase signal inhibition, confirmation, counter-screen for Mdm2/MdmX interaction inhibitor project, cell-based, single concentration, SaOS-2. shares compounds with Mdm2-MdmX inh. SaOS-2 full-length luciferase counterscreen, luminescence. inhibition, % at 8 µM. 6,200 tested, 77% active;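 active = mean inhibition at 8 µM reaching about 37%, which flags the compound as non-specific, limit read from the data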;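 also: p53-null SaOS-2 cells with luciferase driven by a doxycycline-inducible promoter; compound on cells about two nights before reading with doxycycline added after day one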
MPTP counter: fluorescence retest of MPTP screen hits in isolated mitochondria, single concentration. shares compounds with MPTP block. inhibition, % at 10 µM. 5,000 tested, 78% active. membrane potential, Rhodamine 123 fluorescence. AID 624504, 2012; in the data active = inhibition above about 22%;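 also: 0% = DMSO vehicle and 100% = positive control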
MPTP swell DR: mitochondrial permeability transition pore inhibitors, dose response, biochemical, absorbance, uHTS hits | shares compounds with MPTP block | isolated mitochondria swelling | IC50, µM | 780 tested, 58% active | AID 651561, 2012; in the data active = IC50 below about 20 µM
MPTP counter DR: fluorescent counter-screen in isolated mitochondria, dose response, counter-screen for MPTP inhibitor project, biochemical, fluorescence, uHTS hits | 780 tested, 49% active | isolated mitochondria counterscreen, fluorescence read-out | AID 651564, 2012 | shares compounds with MPTP block | IC50, µM; in the data active = IC50 below about 80 µM
Numbers without * were called inactive. A selection: hits, their analogues and other compounds. The true share with any hit is near 4.8%.

How did OC[C@@H]1CN(Cc2ccc(Cl)cc2)C[C@H](n2cnc3c(N4CCN(c5ccccc5)CC4)ncnc32)O1 do in these assays?
MPTP block: 0.5

Results for Cc1cc(C)c2sc(N(CCCN(C)C)C(=O)c3ccc(S(=O)(=O)N(C)C4CCCCC4)cc3)nc2c1 ?
CSC inhib: -3.4; MPTP block: 77.3*; Calb FLC: -4.2; Mdm2-MdmX inh: 97.1*; Mdm2-MdmX conf: 48.1*; FLuc counter: 79.0*; MPTP counter: -11.8

How did COc1ccccc1NCc1ccc([N+](=O)[O-])s1 do in these assays?
CSC inhib: 7.1; MPTP block: 0.2; Beta cell apopt: 6.4; Calb FLC: 1.0; Mdm2-MdmX inh: -37.9

How did COc1ccc2nc(-n3c(C)ccc3C)sc2c1 do in these assays?
CSC inhib: -0.8; MPTP block: -0.7; Beta cell apopt: 2.2; Calb FLC: 2.3; Mdm2-MdmX inh: 20.1

How did CN(C)CCCN(C(=O)c1cc2cc([N+](=O)[O-])ccc2s1)c1nc2cc3c(cc2s1)OCCO3 do in these assays?
CSC inhib: 63.4; MPTP block: 82.9*; Calb FLC: -19.6; Mdm2-MdmX inh: 96.8*; Mdm2-MdmX conf: 65.1*; FLuc counter: 77.2*; MPTP counter: -30.2

How did CC(C)N1CCC2(CC1)N=C(c1ccc3c(c1)OCO3)CC(c1cc(Cl)ccc1O)N2 (configuration not stated) do in these assays?
CSC inhib: 7.0; MPTP block: 69.1*; Beta cell apopt: 8.6; Calb FLC: -5.3; Mdm2-MdmX inh: 69.6*; Mdm2-MdmX conf: 27.0; MPTP counter: -5.8

How did COC(=O)C1=C(C)N(Cc2ccccc2)C(=NCC(C)C)N[C@H]1c1cccc(C(F)(F)F)c1 do in these assays?
CSC inhib: 31.0; MPTP block: 86.0*; Beta cell apopt: 28.8; Mdm2-MdmX inh: 99.2*; Mdm2-MdmX conf: 51.4*; FLuc counter: 26.2; MPTP counter: -1.6

How did COc1ccc(C(=O)/C=C2/C(=O)Nc3ccccc32)cc1OC do in these assays?
CSC inhib: 25.4; MPTP block: -0.2; Beta cell apopt: -14.6; Calb FLC: 14.9; Mdm2-MdmX inh: 38.9

How did O=C(/C=C/c1ccccc1)NC(NC(=S)Nc1cc(Cl)ccc1Cl)C(Cl)(Cl)Cl (configuration not stated) do in these assays?
CSC inhib: inconclusive; MPTP block: 96.9*; Beta cell apopt: 10.6; Calb FLC: -7.5; Mdm2-MdmX inh: 89.4*; Mdm2-MdmX conf: 87.5*; FLuc counter: 31.2; MPTP counter: 73.5*

What do the screens show for `Cc1ccccc1C(=O)c1cccn1CC(=O)NCCC1=CCCCC1`?
CSC inhib: 0.8; MPTP block: -0.9; Beta cell apopt: 1.1; Calb FLC: 3.4; Mdm2-MdmX inh: -4.9

What do the screens show for `Cn1c2c(c(=O)n(C)c1=O)C(C(F)(F)F)(C(F)(F)F)N=C(c1ccc(Cl)cc1)N2`?
MPTP block: 99.1*; Beta cell apopt: 139.4*; Calb FLC: 84.1*; Mdm2-MdmX inh: 94.4*; Mdm2-MdmX conf: 90.2*; FLuc counter: 51.5*; MPTP counter: 84.0*

How did CCN(CC(=O)Nc1ccccc1OC)C(=O)CSCc1ccc(C)cc1 do in these assays?
CSC inhib: 17.7; MPTP block: -1.0; Beta cell apopt: 0.7; Mdm2-MdmX inh: 12.6

What do the screens show for `COc1ccc(OCCSc2ccc(S(=O)(=O)N3CCCC3)cn2)cc1`?
CSC inhib: -6.8; MPTP block: 0.9; Beta cell apopt: 0.0; Mdm2-MdmX inh: -20.4

Results for COc1ccc(CCN2CCC(Nc3nc4ccccc4n3Cc3ccc(F)cc3)CC2)cc1 ?
CSC inhib: 55.9; MPTP block: 83.0*; Beta cell apopt: 26.1; Mdm2-MdmX inh: 98.5*; Mdm2-MdmX conf: 91.4*; FLuc counter: 47.2*; MPTP counter: -14.3

How did COC(=O)c1ccc2c(c1)C(C)(C)C(/C=C/c1ccccc1O)=[N+]2C do in these assays?
CSC inhib: 78.3*; MPTP block: 74.8*; Beta cell apopt: 1.1; Calb FLC: 3.4; Mdm2-MdmX inh: 71.1*; Mdm2-MdmX conf: 100.2*; FLuc counter: 51.7*; MPTP counter: -22.3

What do the screens show for `Cc1oc(-c2ccc(Cl)cc2)nc1CN1CCC(C(=O)NCc2cccs2)CC1`?
CSC inhib: -6.7; MPTP block: 3.4; Beta cell apopt: -1.4; Calb FLC: 16.8; Mdm2-MdmX inh: 32.0

How did CCCCNC(=O)c1ccc(N2CCOCC2)c(NS(=O)(=O)c2ccc(OC)cc2)c1 do in these assays?
CSC inhib: -0.5; MPTP block: -2.1; Beta cell apopt: -3.1; Calb FLC: 21.4; Mdm2-MdmX inh: 20.0

How did Cc1cc(C)c2nc(N(CCCN(C)C)C(=O)c3ccc(S(=O)(=O)N4CCCCCC4)cc3)sc2c1 do in these assays?
CSC inhib: 0.3; MPTP block: 83.3*; Calb FLC: 3.5; Mdm2-MdmX inh: 79.8*; Mdm2-MdmX conf: 49.5*; FLuc counter: 70.5*; MPTP counter: -10.4; MPTP swell DR: 6.37*; MPTP counter DR: >80

Results for Fc1ccc(-[n+]2nc(Nc3ccccc3)sc2-c2c3ccccc3cc3ccccc23)cc1 ?
CSC inhib: 103.1*; MPTP block: 91.7*; Beta cell apopt: 66.7; Calb FLC: 16.6; Mdm2-MdmX inh: 100.3*; Mdm2-MdmX conf: 90.0*; FLuc counter: 42.2*; MPTP counter: 110.6*

Results for COc1cc(CN2CCN(C(c3ccccc3)c3ccccc3)CC2)cc(OC)c1OC ?
CSC inhib: 1.7; MPTP block: -0.4; Beta cell apopt: 12.0; Calb FLC: -2.0; Mdm2-MdmX inh: 16.1

What do the screens show for `NS(=O)(=O)c1ccc(CCNC(=O)c2cccc(S(=O)(=O)N3CCCC3)c2)cc1`?
MPTP block: -0.7; Beta cell apopt: -1.8; Mdm2-MdmX inh: -6.6

Screening data: PubChem BioAssay, several laboratories
